Molecules are shown by their SMILES. Compounds without any hit were thinned out: in the full panel of roughly 83,000, 20% have a hit.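 Single-dose data. Exposure time 48 hours. Values below 10 considered active.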 A number with no mark means an inactive call. Active and inactive are the calls of the source.

Among the test systems are HCT-15 colon; HT29 colon; SNB-75 CNS; SNB-19 CNS; SK-MEL-5 melanoma; UACC-62 melanoma; LOX IMVI melanoma; SK-MEL-28 melanoma; PC-3 prostate; U251 CNS.
Common to all, as to assay: NCI-60 one-dose screen, 48 h (100 = growth as untreated, 0 = no growth, -100 = all killed)
Holding throughout (conditions): 10 µM unless noted

In the case of `c1cnc2[nH]cc(-c3csc(-c4cn(CCCCN5CCOCC5)c5ccccc45)n3)c2c1`, the growth with HCT-15 colon was 5.17% (active); in the test on HT29 colon it was -44.6% (active); in the test with SNB-75 CNS it was 35.4%; in the test with SNB-19 CNS, 57.5%; in the test on SK-MEL-5 melanoma, 51.2%; with UACC-62 melanoma it was 68.9%. The growth in the test with LOX IMVI melanoma is 20.8%; in the test on SK-MEL-28 melanoma, -71.1% (active).

Regarding `CC(C)CCC1(CCCl)C(=O)NC(=O)NC1=O`, the growth in the test on HCT-15 colon is 98.9%; with HT29 colon, 109%; with SNB-75 CNS it was 85.3%; in the test on SNB-19 CNS it was 97.7%; in the test with PC-3 prostate, 98.8%; in the test on SK-MEL-5 melanoma, 97.4%. For the same molecule, the growth in the test with UACC-62 melanoma is 97.6%; in the test on LOX IMVI melanoma, 97%; with SK-MEL-28 melanoma it was 98.4%.

As to `Clc1cccc(Cl)c1Cl`, the growth in the test on HCT-15 colon is 101%; in the test with HT29 colon, 82.8%; in the test with SNB-75 CNS, 93.8%; in the test on SNB-19 CNS it was 118%; with PC-3 prostate, 103%; in the test on SK-MEL-5 melanoma, 105%. Besides, the growth with UACC-62 melanoma was 99.8%; in the test on LOX IMVI melanoma, 101%; in the test with SK-MEL-28 melanoma, 109%.

As for `COc1cc([C@@H]2c3cc4c(cc3[C@H](OC(C)=O)[C@H]3COC(=O)[C@@H]23)OCO4)cc(OC)c1OC`, the growth was 11.8% in the test with HCT-15 colon; 1.62% (active) in the test with HT29 colon; 4.62% (active) in the test with SNB-75 CNS; 8.16% (active) in the test on U251 CNS; 15% in the test on PC-3 prostate; -20.9% (active) in the test on SK-MEL-5 melanoma. The values for the growth with UACC-62 melanoma, with LOX IMVI melanoma and with SK-MEL-28 melanoma were 18.5%, 27.3% and 48.6%, respectively.

For the molecule `CC1=C(CCCOC(=O)[C@H](N)CC(C)C)C2=C(C)C3(CC3)[C@@](C)(O)C(=O)C2=C1`, the growth is 4.16% (active) in the test with HCT-15 colon; 12.6% in the test on HT29 colon; -7.8% (active) with SNB-75 CNS; 45.4% in the test on SNB-19 CNS; 28.5% in the test on PC-3 prostate; -67.6% (active) in the test on SK-MEL-5 melanoma. For the same molecule, the values for the growth with UACC-62 melanoma, in the test on LOX IMVI melanoma and in the test on SK-MEL-28 melanoma were 11.3%, 41.8% and 33.8%, respectively.

`O=P(N1CC1)(N1CC1)N1CCc2ccccc21`: the growth in the test on HCT-15 colon is 115%; with HT29 colon, 104%; in the test on SNB-75 CNS, 91.1%; in the test on SNB-19 CNS, 102%; in the test on PC-3 prostate it was 88.6%; in the test on SK-MEL-5 melanoma, 109%. Further, the growth in the test with UACC-62 melanoma was 92.8%; in the test with LOX IMVI melanoma it was 93.3%; with SK-MEL-28 melanoma it was 115%.

As to `CC(=O)/C=C/c1ccc2c(c1)OCO2`, the growth with HCT-15 colon was 99.7%; in the test with HT29 colon, 106%; with SNB-75 CNS, 79.2%; in the test on SNB-19 CNS it was 84.6%; with PC-3 prostate it was 95.8%; with SK-MEL-5 melanoma, 100%. The growth in the test on UACC-62 melanoma is 90.2%; in the test with LOX IMVI melanoma it was 109%; with SK-MEL-28 melanoma, 107%.

As for `COC(=O)C1OC(Oc2ccc(N(CCCl)CCCl)cc2)C(OC(C)=O)C(OC(C)=O)C1OC(C)=O` (stereo unspecified), the growth with HCT-15 colon is 83.3%; with HT29 colon it was 80.7%; in the test with SNB-75 CNS, 59.2%; in the test with SNB-19 CNS it was 92.6%; in the test with PC-3 prostate it was 78%; in the test with SK-MEL-5 melanoma, 92.1%. The figures for the growth in the test with UACC-62 melanoma, in the test with LOX IMVI melanoma and with SK-MEL-28 melanoma were 79.6%, 77.2% and 83.5%, respectively.

In the case of `O=C(NCCN1CC1)C(=O)NCCN1CC1`, the growth in the test with HCT-15 colon is 95.2%; with HT29 colon it was 68.9%; in the test on SNB-75 CNS, 76%; in the test on SNB-19 CNS, 101%; with PC-3 prostate, 93.2%; with SK-MEL-5 melanoma, 94.6%. Also, the growth was 91.7% in the test on UACC-62 melanoma, 80.2% with LOX IMVI melanoma and 102% in the test on SK-MEL-28 melanoma.

As for `CC(=O)OC1CCC2(C)C(CCC3C2CC(=O)C2(C)C3CC(Sc3ccc(N(CCCl)CCCl)cc3)C2C(C)=O)C1` (stereo unspecified), the growth in the test with HCT-15 colon was 50.5%; in the test with HT29 colon it was 11.9%; in the test with SNB-75 CNS, 111%; in the test with SNB-19 CNS it was 82.7%; with PC-3 prostate, 85.5%; in the test on SK-MEL-5 melanoma, 93%. For the same molecule, the growth with UACC-62 melanoma is 67.9%; in the test on LOX IMVI melanoma, 55.1%; in the test with SK-MEL-28 melanoma, 99.8%.

For the molecule `COC1=CC(=O)O[C@@H](/C=C/c2ccc3c(c2)OCO3)C1`, the growth in the test on HCT-15 colon is 103%; in the test on HT29 colon, 111%; in the test with SNB-75 CNS it was 116%; in the test on SNB-19 CNS, 101%; with PC-3 prostate, 83.5%; in the test on SK-MEL-5 melanoma, 116%. For the same molecule, the growth in the test on UACC-62 melanoma is 94%; with LOX IMVI melanoma it was 98.2%; in the test on SK-MEL-28 melanoma it was 120%.

Consider `Cc1ccc(S(=O)(=O)F)cc1C(=O)O`, for which the growth was 102% in the test with HCT-15 colon; 100% with HT29 colon; 76.8% in the test on SNB-75 CNS; 97.5% with SNB-19 CNS; 110% with PC-3 prostate; 102% in the test on SK-MEL-5 melanoma. The growth with UACC-62 melanoma was 109%; in the test with LOX IMVI melanoma, 102%; with SK-MEL-28 melanoma, 110%.

Regarding `CC(=O)[O][Hg][c]1c(N)c(C)cc(C)c1F`, the growth with HCT-15 colon was -14.2% (active); in the test on HT29 colon, 10% (active); with SNB-75 CNS, 32%; in the test on SNB-19 CNS, 112%; in the test with PC-3 prostate it was 51.9%; in the test with SK-MEL-5 melanoma it was 41%. Further, the figures for the growth with UACC-62 melanoma, in the test with LOX IMVI melanoma and in the test with SK-MEL-28 melanoma were 27.8%, -70.1% (active) and -39.1% (active), respectively.
